Hit rate of the full screen: of about 310,000 compounds, about 18,000 (5.8%) were called active. Roughly 22% stayed inconclusive and do not appear here. Calls follow the shape of the dose curve; as a rule, active = well fitted inhibition curve with a large enough effect; inconclusive = small, poorly fitted or top-dose-only effect, or another doubt; inactive = no such curve, though single readings can be large or run the other way. What follows is part of a selection rich in actives, with near analogues and random picks from the rest.
Test: Primary qHTS for delayed death inhibitors of the malarial parasite plastid, 48 hour incubation
Details: P. falciparum luciferase growth in erythrocytes; series mostly up to 28.7 µM; activity change, negative = inhibition: at the top concentration
In short: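 A one-generation exposure of luciferase-tagged malaria parasites in RPMI 1640/Albumax erythrocyte culture, 37 C and 5% CO2. Inhibition is inferred from decreased luminescence after adding detection reagent.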
% is scaled to controls: 0 for no effect and ±100 for the full control effect; potency is read from the fitted curve at half-maximal effect.

Row | Compound | activity change, negative = inhibition | Potency
1 | CC(=O)N1CCSc2ccc(S(=O)(=O)N3CCC(C)CC3)cc21 | 1.61% (inactive) | –
2 | CCOc1ccc(N(CC(=O)NCc2ccc(OC)cc2)S(=O)(=O)c2c(C)noc2C)cc1 | -15.5% (inactive) | –
3 | CCCCCCC(=O)Nc1nc(C)c(-c2csc(Nc3cccc(OC)c3)n2)s1 | – | 5.22 µM (active)
4 | OC(c1ccc(Cl)cc1)C(CN1CCOCC1)c1ccccc1 (centres undefined) | – | 2.33 µM (active)
5 | CCNC(=O)N1CCN(S(=O)(=O)c2ccc3c(c2)OCCCO3)CC1 | 1.67% (inactive) | –
6 | Cc1ccc(NC(=O)C(C)OC(=O)Cc2c[nH]c3ccccc23)cc1S(=O)(=O)N1CCOCC1 (centres undefined) | – | 5.22 µM (active)
7 | COCc1cc(=O)n2[nH]c(C)c(-c3ccccc3)c2n1 | -9.29% (inactive) | –
8 | CCOc1ccc(CCNC(=O)COC(=O)c2ccc(F)c(S(=O)(=O)N3CCOCC3)c2)cc1OCC | – | 14.7 µM (active)
9 | COc1cccc(CNS(=O)(=O)c2ccc3c(c2)CC(C)N3C(C)=O)c1 (centres undefined) | 19.4% (inactive) | –
10 | O=C(CCc1ccccc1)NCc1cccnc1 | 1.54% (inactive) | –
11 | CCCCCCSc1ccc([C@@H]2[C@@H]3C(=O)N(CC)C(=O)[C@@H]3[C@]3(C(=O)OC)CCCCN23)cc1OC | – | 1.85 µM (active)
12 | O=C(NCc1ccco1)c1nc(-c2ccccc2)n(-c2ccccc2)n1 | 5.98% (inactive) | –
13 | CCCCC(=O)Nc1nnc(S(=O)(=O)N(C)Cc2ccco2)s1 | 21.1% (inactive) | –
14 | O=C(CN1C(=O)CSC1=O)N1CCCC(Nc2ccc(F)cc2)C1 (centres undefined) | -15.8% (inactive) | –
15 | Cc1cccc(N2C(=O)c3ccc(C(=O)Nc4cccc(C(=O)O)c4)cc3C2=O)c1 | 56.5% (inactive) | –
16 | O=S(=O)(NCCS(=O)(=O)N1CCN(c2ccccc2)CC1)c1ccc(F)cc1 | -19.3% (inactive) | –
17 | O=C(CN1C(=O)COc2ccccc21)NCCN1CCc2ccccc2C1 | -9.1% (inactive) | –
18 | Cc1ccc2c(c1)N(CC(=O)NCC1CCCO1)C(=O)CO2 (centres undefined) | 4.3% (inactive) | –
19 | O=S1(=O)CCO[C@H]2Cc3ccccc3[C@H]2N1Cc1ccccc1 | 0.289% (inactive) | –
20 | CN1CN(C)c2ccc([N+](=O)[O-])c3cccc1c23 | 34.5% (inactive) | –
21 | O=C(N/N=C/c1ccc(OC(=O)c2ccccc2Cl)cc1)c1ccc(O)cc1 | 21.7% (inactive) | –
22 | CCc1ccccc1S(=O)(=O)Cc1ccc(C(=O)NCCc2ccccc2)o1 | -4.64% (inactive) | –

Row | Compound | activity change, negative = inhibition | Potency
23 | COc1ccc(NC(=O)COC(=O)Cn2c(C)nc3ccccc32)cc1OC | 9.03% (inactive) | –
24 | CC[C@@H](C)[C@H](NC(=O)CCc1c(C)c2cc3c4c(oc3c(C)c2oc1=O)CCCC4)C(=O)O | 12% (inactive) | –
25 | CC1(C)CC(=O)C2=C(C1)Nc1cc(C(=O)c3ccccc3)ccc1NC2c1ccccn1 (centres undefined) | -3.64% (inactive) | –
26 | O=C(CC(c1ccccc1)c1cc(Cl)ccc1O)NCCN1CCOCC1 (centres undefined) | 47.7% (inactive) | –
27 | COc1cc(C(=O)NCC(=O)N2CC=C(c3ccccc3)CC2)cc(OC)c1OC | -16.5% (inactive) | –
28 | O=C(Nc1ccc(N2CCN(C(=O)c3ccccc3)CC2)c(Cl)c1)c1ncn[nH]1 | – | 11.7 µM (active)
29 | COc1ccccc1N(C)C(=O)c1cc(S(=O)(=O)N2CCc3ccccc32)cn1C | – | 11.7 µM (active)
30 | CCc1ccc(OC(C)C(=O)Nc2ccc(S(=O)(=O)Nc3cc(C)on3)cc2)cc1 (centres undefined) | 9.01% (inactive) | –
31 | CCC(C)C(N=C1NS(=O)(=O)c2ccccc21)C(=O)N1CCC(C)CC1 (centres undefined) | -15% (inactive) | –
32 | CCC(C(=O)NCc1cccnc1)n1nc(C)c2sc3ccccc3c2c1=O (centres undefined) | 9.32% (inactive) | –
33 | N#CCN(C(=O)COC(=O)C1CC2CCCC(C1)C2=O)c1ccccc1 (centres undefined) | -0.813% (inactive) | –
34 | Cc1ccc(C(=O)N/C(=C\c2ccc(F)cc2)C(=O)NCCN2CCOCC2)cc1 | 17.7% (inactive) | –
35 | C=CCNC(=O)c1ccccc1SCc1c(C)noc1C | 18.5% (inactive) | –
36 | COc1ccc(CCNS(=O)(=O)c2cn(C)nc2C)cc1 | 32.5% (inactive) | –
37 | O=C(CSc1nc(=O)n2ccccc2n1)Nc1ccc2c(c1)OCCO2 | 38.7% (inactive) | –
38 | COC(=O)c1ccc(COC(=O)CNC(=O)c2cccc(OC)c2)o1 | 16.9% (inactive) | –
39 | O=C(Nc1ccccc1-c1nc2ccccc2[nH]c1=O)c1cccs1 | 14.3% (inactive) | –
40 | COC(=O)COc1ccc(S(=O)(=O)N2CCOCC2)cc1 | 6.25% (inactive) | –
41 | COc1ccc(C(=O)N2CCN(c3ncccn3)CC2)cc1S(=O)(=O)N1CCOCC1 | 22% (inactive) | –
42 | Clc1ccc(-n2nnnc2-c2cnc(-c3ccccn3)nc2-c2cccs2)cc1 | – | 3.7 µM (active)
43 | O=C(c1cc(-c2ccco2)nc2ccccc12)N(Cc1nnc(-c2ccc(Cl)cc2)o1)C1CC1 | – | 4.15 µM (active)
44 | Cc1ccccc1NCC(=O)N/N=C\c1ccc([N+](=O)[O-])s1 | – | 9.28 µM (active)

Row | Compound | activity change, negative = inhibition | Potency
45 | O=C(NCCCN1CCCC1=O)c1ccc(S(=O)(=O)Nc2ccccc2)cc1 | -8.62% (inactive) | –
46 | N#CC1=C(SCc2ccccc2)NC(=O)C(C#N)C12CCCC2 (centres undefined) | 5.15% (inactive) | –
47 | O=C(Cn1cnc2ccccc2c1=O)Nc1cccc(S(=O)(=O)N2CCCCC2)c1 | -10.9% (inactive) | –
48 | Cc1ccccc1N(C(=O)CNC(=O)c1cccs1)C(C(=O)NC1CCCC1)c1ccncc1 (centres undefined) | -25.1% (inactive) | –
49 | CCN1/C(=C/C(=S)Nc2ccccc2)Sc2ccccc21 | 4.72% (inactive) | –
50 | Cc1nonc1NC(=O)c1ccccc1Br | 11.3% (inactive) | –
51 | O=C(O)CCCC(=O)N1N=C(c2ccco2)CC1c1ccco1 (centres undefined) | -18% (inactive) | –
52 | O=C(Nn1cnnc1)c1cc(Cl)ccc1Cl | 2.15% (inactive) | –
53 | COc1ccc(C(=O)NC(=S)NC2CCCCC2)cc1 | -27.2% (inactive) | –
54 | O=C(CCNC(=O)c1ccc(Br)cc1)Nc1cccc(S(=O)(=O)N2CCCCC2)c1 | 17.9% (inactive) | –
55 | COCc1c(C(=O)N/N=C(\C)c2ccncc2)nnn1-c1nonc1N | 29.9% (inactive) | –
56 | Cc1ccc(S(=O)(=O)N[C@@H](Cc2ccccc2)C(=O)N2CCC(C(=O)N[C@H](C(=O)O)C(C)O)CC2)cc1 (some centres undefined) | 18.2% (inactive) | –
57 | COc1ccc(C(CC(=O)N2CCN(c3ccccc3)CC2)c2c(O)cc(OC)cc2OC)cc1 (centres undefined) | – | 10.4 µM (active)
58 | Cn1c(=O)c(=O)n(C)c2cc(S(=O)(=O)CCC(=O)N3CCCCC3)ccc21 | -2.89% (inactive) | –
59 | Cc1cc(NC(=O)CSc2nc3c(cc2C#N)CCCCC3)no1 | 42.4% (inactive) | –
60 | CC(C)C(=O)Nc1cccc(NC(=S)NC(=O)C(c2ccccc2)c2ccccc2)c1 | – | 11.7 µM (active)
61 | Cc1ccc(C)c(OCCC(=O)OCC(=O)N2CCN(c3ccccc3)CC2)c1 | 7.54% (inactive) | –
62 | CC(C)c1c(C(=O)N/N=C/c2ccccc2C(=O)O)nnn1-c1nonc1N | 31.1% (inactive) | –
63 | COc1ccc(O)c(C(=O)c2cnc3c(c2)c(-c2ccc(F)cc2)c(C#N)c(=O)n3C)c1 | – | 1.65 µM (active)
64 | Cn1nc(-c2ccccc2)c2cc([N+](=O)[O-])ccc21 | -3.2% (inactive) | –
65 | CN(C)CCN(Cc1ccccc1)S(=O)(=O)c1csc(C(N)=O)c1 | 34.9% (inactive) | –
66 | COc1cc(OC)c2ccc(=O)oc2c1C(CCN1CCN(c2ccccc2)CC1)c1ccc2c(c1)OCO2 (centres undefined) | – | 11.7 µM (active)

Row | Compound | activity change, negative = inhibition | Potency
67 | CN1C(=O)[C@H]2[C@@H](C3CC3)N3C(=O)CN(Cc4ccccc4)C(=O)[C@@]3(C)[C@H]2C1=O | 27.4% (inactive) | –
68 | COc1cc(NC(=O)NCC2CCN(Cc3ccc(C)cc3)CC2)cc(OC)c1OC | -4.11% (inactive) | –
69 | CN1CCN(CCCCOc2cccc3ccccc23)CC1 | -23.8% (inactive) | –
70 | CCOc1ccc2[nH]c(=O)c(C(c3nnnn3CCOC)N3CCOCC3)cc2c1 (centres undefined) | -3.1% (inactive) | –
71 | CC(NC(=O)c1ccccc1F)c1cccc2ccccc12 (centres undefined) | -5.39% (inactive) | –
72 | O=C(O)c1ccccc1-c1ccccc1C(=O)Nc1ccccc1Br | 15.8% (inactive) | –
73 | COc1cccc(OCc2cc(C(=O)N3CCN(C(=O)c4ccco4)CC3)no2)c1 | -6.87% (inactive) | –
74 | Nc1nonc1-n1nnc(C(=O)N/N=C/c2ccc(Cl)cc2)c1-c1ccc2c(c1)OCO2 | – | 0.329 µM (active)
75 | CCN(CC)c1ccc(S(=O)(=O)N2CCCCC2)cc1NC(=O)C1=COCCO1 | – | 13.1 µM (active)
76 | O=C(Cn1cnc2ccccc21)Nc1ccccc1-c1ccccc1 | 10.1% (inactive) | –
77 | CC(C)C(=O)NC(=S)Nc1ccccc1F | 42.1% (inactive) | –
78 | COc1ccccc1C(=O)NC(=O)COC(=O)c1ccco1 | 0.409% (inactive) | –
79 | CCc1cc(=O)oc2c(C)c(OCC(=O)N3CC[C@@]4(O)CCCC[C@H]4C3)ccc12 | -23.9% (inactive) | –
80 | OC(CNCc1ccc(Cl)c(Cl)c1)c1ccccc1 (centres undefined) | – | 5.86 µM (active)
81 | Cc1cc(OCc2cc(C(=O)NCc3cc(C(C)C)no3)no2)cc(C)c1Cl | 70.9% (inactive) | –
82 | COc1ccccc1NC(=O)COC(=O)c1ccccc1SCC(=O)N1CCCC1 | 4.59% (inactive) | –
83 | O=C(NCc1ccccc1Cl)C1CCCN1S(=O)(=O)c1ccc(F)cc1 (centres undefined) | -18.1% (inactive) | –
84 | O=C(CCNS(=O)(=O)c1ccccc1C(F)(F)F)Nc1ccncc1 | -7.69% (inactive) | –
85 | Cc1ccc(NC(=O)CN2CCC3(O)CCCCC3C2c2ccc3c(c2)OCO3)c(C)c1 (centres undefined) | – | 10.4 µM (active)
86 | Cc1ccccc1OCCC(=O)OCC(=O)NCCc1ccc(S(N)(=O)=O)cc1 | 0% (inactive) | –
87 | CCOC(=O)c1[nH]ncc1CN1CCCC(C(=O)c2ccc(OC)cc2C)C1 (centres undefined) | 21.3% (inactive) | –
88 | N/C(=N/O)c1cccn1Cc1ccccc1[N+](=O)[O-] | 47.8% (inactive) | –

Row | Compound | activity change, negative = inhibition | Potency
89 | Cc1cc(C)cc(OCc2nnc(SCC(=O)OC3CCCCC3)o2)c1 | 12.6% (inactive) | –
90 | O=C(c1nnc(-c2ccc(Cl)cc2)o1)C1CCCC1 | 53.1% (inactive) | –
91 | CC(=O)Oc1ccc(-c2nc3c(C)cccc3c(=O)o2)cc1 | -7.88% (inactive) | –
92 | COc1ccc(C(=O)n2nc(C)c(Br)c2C)cc1OC | 43.6% (inactive) | –
93 | Cc1ccc(NC(=O)C/C(N)=N/O)cc1Cl | 2.93% (inactive) | –
94 | Cc1ccc2c(c1)C1CN(C)CCC1N2S(=O)(=O)c1ccc(Oc2ccc([N+](=O)[O-])cc2)cc1 (centres undefined) | – | 8.28 µM (active)
95 | C=CCNC(=O)c1csc(-c2ccccc2)n1 | 90.6% (inactive) | –
96 | NC(=O)C1CCN(C(=O)COc2ccc3c4c(c(=O)oc3c2)CCC4)CC1 | -3.55% (inactive) | –
97 | Cc1cccc(NC(=O)c2cc(S(=O)(=O)N3CCC4(CC3)OCCO4)ccc2F)c1 | 3.22% (inactive) | –
98 | COc1ccc(N(CC(=O)NCC2CCCO2)C(=O)CCC(=O)Nc2nccs2)c(OC)c1 (centres undefined) | -20.9% (inactive) | –
99 | Nc1nc(SCc2cccc(Br)c2)n[nH]1 | -0.207% (inactive) | –
100 | CCCCN(C)CCC(=O)Nc1ccc(Cl)cc1 | -3.3% (inactive) | –
101 | CCOc1ccc(NC(=O)CCC(=O)NNC(=O)NC2CCCCC2)cc1 | -21.8% (inactive) | –
102 | COc1ccc(OCC(=O)OCC(=O)Nc2ccc(S(=O)(=O)N3CCCCC3)cc2)cc1 | -10.4% (inactive) | –
103 | CCC1C(C#N)=C(SC)NC2=C1C(=O)CC(C)(C)C2 (centres undefined) | -22% (inactive) | –
104 | CCCc1cc(=O)oc2c(C)c(O)c(CN3CCCCC3)cc12 | – | 1.65 µM (active)
105 | Cc1c(Cc2ccccc2)c(=O)oc2cc(OCC(N)=O)ccc12 | – | 4.15 µM (active)
106 | CC(C)CCN1CCC(C)(NC(=O)c2ccccc2)C1=O (centres undefined) | 0% (inactive) | –
107 | CC1(NC(=O)CCS(=O)(=O)c2ccc(Cl)cc2)CCS(=O)(=O)C1 (centres undefined) | 4.95% (inactive) | –
108 | Cc1ccc2c(c1)N(CC(=O)N1CCOCC1)C(=O)CO2 | 17.2% (inactive) | –
109 | COc1ccc(Cc2nnc(NC(=O)c3ccc(OC)cc3OC)s2)cc1 | – | 1.65 µM (active)
